Screening data as filed in PubChem BioAssay.
TDP1 cell CPT – growth inhibition of DT40 Tdp1-/-;hTDP1 cells with camptothecin (screen for TDP1 inhibitors). chicken DT40 Tdp1-/-;hTDP1 cells + 20 nM CPT, ATP luminescence, 48 h. Potency, µM (titrated, usually from 46.2 µM), inactives show at the highest dose activity change, negative = growth inhibition, most hits filed as inhibitors. 420,000 compounds, 12% hits. AID 686979; note: % is set by controls: 0 for no effect and ±100 for the full control effect; nearly all actives have a fitted effect of over 55% in size
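Chicken DT40 Tdp1-/- cells stably complemented with human TDP1 were seeded at 400 cells/well in medium containing 20 nM camptothecin, exposed to pin-transferred compounds, and grown at 37 °C for at least 48 hr. Viability was read as ATP luminescence.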
TDP1 block – inhibitors of human tyrosyl-DNA phosphodiesterase TDP1 | recombinant TDP1, AlphaScreen DNA substrate cleavage | Potency, µM (titrated, usually from 130 µM), for the others: top-dose activity change, negative = inhibition, most hits filed as inhibitors | 350,000 compounds, 0.28% hits; note: % is set by controls: 0 for no effect and ±100 for the full control effect; nearly all actives have a fitted effect of over 40% in size
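Recombinant human Tdp1 (E. coli-expressed, 1 nM final) preincubated with compounds 15 min at room temperature, then 5'-biotin/3'-phosphotyrosine-FITC DNA substrate (15 nM final) added for 5 min. AlphaScreen beads (10 ug/ml final) added 10 min; cleavage lowers signal.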
ClpP mod – qHTS Assay for Activators of ClpP; purified B. subtilis ClpP, FRET peptide cleavage, 20 min; Potency, µM (top dose mostly 57.5 µM), for the others: at the top dose activity change, negative = active; 340,000 compounds, 1.9% hits; active = well fitted falling curve with a large enough effect; inconclusive = small, poorly fitted or top-dose-only effect; inactive = no such curve, though single readings can be large or run the other way; note: the source files actives as falling curves though it sought activators and does not explain the sign; nearly all actives have a fitted effect of over 65% in size
Target sequence (P80244 whole entry, looked up): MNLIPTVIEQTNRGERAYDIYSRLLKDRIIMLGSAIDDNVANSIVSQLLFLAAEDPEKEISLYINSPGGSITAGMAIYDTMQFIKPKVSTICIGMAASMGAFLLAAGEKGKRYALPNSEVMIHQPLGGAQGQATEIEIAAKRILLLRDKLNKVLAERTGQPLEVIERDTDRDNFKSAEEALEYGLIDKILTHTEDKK
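Purified B. subtilis ClpP, 10 microg/mL final in Tris/HCl pH8 with KCl, BSA, glycerol and Tween-20, cleaved an Abz/nitrotyrosine-quenched decapeptide. Fluorescence (ex 320, em 430) was read at 0 and 20 min at room temperature. Delta was normalized to 5.8 microM ADEP and DMSO/no-enzyme controls.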
TDP1 cell noCPT – qHTS for Inhibitors of human tyrosyl-DNA phosphodiesterase 1 (TDP1): qHTS in cells in absence of CPT | DT40 Tdp1-/- hTDP1 cells, no CPT, ATP luminescence, 48 h | Potency, µM (titrated, usually from 46.2 µM), for inactives: at the top dose activity change, negative = growth inhibition, usual class: inhibitors | 420,000 compounds, 15% hits | AID 686978, 2013; note: % is set by controls: 0 for no effect and ±100 for the full control effect; nearly all actives have a fitted effect of over 55% in size
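Chicken DT40 Tdp1-/- cells stably complemented with human TDP1 were seeded at 400 cells/well with DMSO in place of 20 nM camptothecin. After compound pinning, cells grew at least 48 hr at 37 °C; viability read by CellTiter-Glo luminescence.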
Starred values were filed as active, the others as inactive; ? = inconclusive; · = not tested or not shown; [ ] = another dose, or the depositor's remark. Only some compounds are listed: those with a hit (about 17% of all), similar ones and a draw of the others. Unless noted, calls come from the whole dose curve; as a rule, active = well fitted curve in the direction sought with a large enough effect; inconclusive = small, poorly fitted or top-dose-only effect, or another doubt; inactive = no such curve, though single readings can be large; an effect the other way counts as inactive or inconclusive. Potency is the fitted concentration of half-maximal effect.

SMILES	TDP1 cell CPT	TDP1 block	ClpP mod	TDP1 cell noCPT
O=C(Cn1cnc2c(nnn2Cc2ccc(F)cc2)c1=O)Nc1ccc2c(c1)OCCO2	-9.2%	-13.8%	-0.9%	-8.2%
COc1ccccc1CNC(=O)c1ccc(CN2CC(=O)N3CCCCC3C2=O)cc1 (stereo unspecified)	-24.3%	3.7%	-2.1%	-15.1%
CCCCCCc1ccc(N2C[C@H](Cc3ccccc3)[C@@H](CC(=O)NCc3ccc(OC)cc3)C2=O)cc1	12.6µM*	·	-6.1%	12.6µM*
CS(=O)(=O)N(Cc1ccc(Cl)cc1)c1ccc(C(=O)N/N=C/c2cc3ccccc3nc2Cl)cc1	?	4.6%	1.1%	23.1µM*
CCCn1c(=O)c2sccc2n2c(CCCC(=O)Nc3ccccc3OCC)nnc12	-2.3%	8.8%	-3.3%	-10.2%
CC(C)(C)Nc1nc(Nc2ccc([N+](=O)[O-])cc2)nc(NC(C)(C)C)n1	20.6µM*	·	1.3%	20.6µM*
CC(C)OCCCNC(=O)CNC(=O)c1ccc(Cl)c(Cl)c1	2.4%	-0.6%	·	0.2%
O=S(=O)(Nc1ccc(-n2cnnn2)cc1)c1ccccc1F	-21.0%	2.0%	-3.2%	-0.8%
COc1ccc(-c2ccc(N(C)C)cc2)cc1C1C2C=CCCC2(C)C(=O)N1Cc1ccccc1 (stereo unspecified)	·	23.2%	·	·
Cc1ccc(NC(=O)C2(C)CCN2C(=O)CC(c2ccccc2)c2ccccc2)cc1 (stereo unspecified)	?	·	5.0%	?
CCCc1nc2c(sc3nc4c(cc32)COC(C)(C)C4)c(=O)o1	-15.4%	7.2%	-9.7%	-24.8%
Cc1ccc(N2C(=O)CS(=O)(=O)C23C(=O)N(Cc2ccccc2F)c2ccccc23)cc1Cl (stereo unspecified)	14.6µM*	0.9%	-1.0%	?
CC(C)CC(N)c1csc(Nc2ccc(C(F)(F)F)cn2)n1 (stereo unspecified)	11.6µM*	·	?	6.51µM*
COc1ccccc1CC(Cc1nc2ccccc2[nH]1)c1nc2ccccc2[nH]1 (stereo unspecified)	?	13.6%[56.1 µM]	·	29.9µM*
Cc1ccc(C)c(CN2CCc3nnc(CNC(=O)c4cc(C)oc4C)n3CC2)c1	?	·	·	-20.5%
O=C(O)c1ccc(S(=O)(=O)N[C@H](Cc2ccccc2)C(=O)O)cc1	·	6.2%	·	·
COCCn1c(=O)[nH]c2cc(C(=O)NCCc3ccc(S(N)(=O)=O)cc3)ccc2c1=O	8.7%	0.6%	·	-5.3%
CCOC(=O)c1c(C)[nH]c(C(=O)OCc2ccccc2)c1C	-22.4%	5.6%	-4.5%	?
CS(=O)(=O)N1CCN(c2ccc(C(=O)NC34CC5CC(CC(C5)C3)C4)cc2[N+](=O)[O-])CC1	14.6µM*	6.7%	1.6%	9.2µM*
CCCc1cc(=O)[nH]c(Nc2ccc(OCC)cc2)n1	?	6.1%	-3.6%	?
Cn1c(SCC(=O)N2CCN(S(=O)(=O)c3ccccc3)CC2)nc2ccccc21	-8.2%	1.5%	-1.1%	?
O=C(CSc1nc(-c2ccccc2)c(-c2ccccc2)[nH]1)N1CCN(S(=O)(=O)c2ccccc2)CC1	18.4µM*	6.6%	28.2µM*	18.4µM*
Cc1cc(N/N=C/c2cccc(Cl)c2)nc(NCc2ccccc2)n1	8.2µM*	2.7%	-6.4%	7.31µM*
Cc1ccc(Nc2nc(Cl)nc(N(C)C#N)n2)cc1	?	2.9%	-0.1%	23.1µM*
Cc1ccc(Nc2nc(Nc3ccc(C)cc3)nc(SC3=NCCS3)n2)cc1	?	10.7%	-1.0%	18.4µM*
N#CC1=C(SCC(=O)c2cc3ccccc3oc2=O)NC(=O)C(C#N)C12CCCC2 (stereo unspecified)	-16.2%	2.6%	46.0%	?
N#Cc1ccccc1S(=O)(=O)N1CCN(C(=O)C2CC(=O)N(c3ccc4c(c3)OCCO4)C2)CC1 (stereo unspecified)	-3.7%	-1.0%	-1.2%	-20.2%
O=C1/C(=C\c2ccc(Cl)cc2)CCC1CNc1ccc(Cl)cc1 (stereo unspecified)	2.31µM*	·	2.3%	2.59µM*
O=C(CSc1ncc2c(n1)-c1cc(Cl)ccc1N(Cc1ccccc1F)S2(=O)=O)Nc1cccc(C(F)(F)F)c1	18.4µM*	-2.6%	4.3%	?
Cc1cccc(CNc2ncncc2-c2ccccc2C(F)(F)F)c1	-16.7%	·	·	-23.4%
